The list is not random: actives were taken first. Their share in the collection is about 2.8%.
SENP8 block-1 – human SENP8 protease inhibitors, primary screen, biochemical, fluorescence, Nedd8 protein substrate, uHTS. recombinant SENP8. actives 0.64% (n = 360,000). Sentrin-specific protease 8 (Homo sapiens), Q96LD8. inhibition, % at 20 µM; in the data active means inhibition mostly above about 40%, no sharp cut-off; inactive means mostly below about 27%
Platelet DG rel – inhibitors of platelet dense granule secretion, primary screen, cell-based, MLPCN, human platelets. human platelet-rich plasma, SFLLRN dense granule ATP release, luminescence. inhibition, %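 (compounds screened at 7.5 µM in platelet-rich plasma)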. actives 0.22% (n = 300,000). AID 1663, 2009;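 active means mean replicate score, as percent of positive control, at or above 50; inconclusive means mean below 50 but at least one replicate at or above 50; inactive means mean and every replicate below 50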
SENP7 block – SENP7 protease inhibitors, primary screen, biochemical, luminescence, uHTS; Sentrin-specific protease 7 (Homo sapiens), Q9BQF6; recombinant SENP7, Z-RLRGG-aminoluciferin luminescence, 40 min; inhibition, % at 5 µM; actives 1.5% (n = 330,000); AID 434973, 2010;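 active means inhibition above about 50% at the single test dose, limit read from the data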;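 further: plate controls were DMSO with enzyme for no effect and no enzyme buffer wells for full effect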
HSP90 refold inh – HSP90 inhibitors, primary screen, cell lysate, luminescence; actives 0.91% (n = 290,000); inhibition, % at 5.6 µM; AID 1789, 2009; Rabbit reticulocyte lysate, luciferase refolding luminescence, 3 h;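 active means inhibition above the screen-wide mean plus 3 SD, computed separately per campaign, cut at about 16% in these data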;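 further: 0% = DMSO wells and 100% = 60 µM geldanamycin wells; inhibitors lower the luminescence because luciferase stays unfolded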
SENP8 block-2 – SENP8 protease inhibitors, primary screen, biochemical, luminescence; actives 1.2% (n = 330,000); purified SENP8, Z-RLRGG-aminoluciferin cleavage; inhibition, % at 10 µM; AID 2540, 2010; Sentrin-specific protease 8 (Homo sapiens), Q96LD8; in the data active means inhibition above about 50%
SENP6 block – SENP6 protease inhibitors, primary screen, biochemical, luminescence, uHTS; Recombinant SENP6 catalytic domain, aminoluciferin luminescence; AID 2599, 2010; actives 1.8% (n = 330,000); inhibition, % at 10 µM; Sentrin-specific protease 6 (Homo sapiens), Q9GZR1;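 active means inhibition above about 50% at the single tested dose, limit read from the data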;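 further: plate controls were DMSO wells with enzyme for no effect and DMSO wells lacking enzyme for full effect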
Target sequence (Q9GZR1 628-1112 limits assumed): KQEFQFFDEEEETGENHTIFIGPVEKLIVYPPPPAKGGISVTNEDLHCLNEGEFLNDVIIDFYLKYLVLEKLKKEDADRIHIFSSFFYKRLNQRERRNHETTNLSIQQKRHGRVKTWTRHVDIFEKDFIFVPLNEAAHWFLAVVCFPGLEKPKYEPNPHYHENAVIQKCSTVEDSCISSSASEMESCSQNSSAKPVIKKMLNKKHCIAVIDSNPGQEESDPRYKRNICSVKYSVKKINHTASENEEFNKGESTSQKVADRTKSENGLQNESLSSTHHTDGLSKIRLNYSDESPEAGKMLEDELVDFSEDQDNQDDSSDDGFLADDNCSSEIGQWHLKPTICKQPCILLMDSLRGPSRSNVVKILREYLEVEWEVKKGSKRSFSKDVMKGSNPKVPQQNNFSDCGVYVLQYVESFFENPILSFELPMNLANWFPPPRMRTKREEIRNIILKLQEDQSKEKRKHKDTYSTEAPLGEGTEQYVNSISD
SENP8 conf-1 – SENP8 protease inhibitors, retest, confirmation, biochemical, luminescence, single concentration; AID 488912, 2010; inhibition, % at 12.5 µM; shares compounds with SENP7 block; actives 40% (n = 6,200); Recombinant SENP8, Z-RLRGG-aminoluciferin luminescence, 60 min;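 active means mean inhibition across replicates above about 50%, limit read from the data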
SENP6 confirm – SENP6 protease inhibitors, confirmation, biochemical, luminescence, single concentration; shares compounds with SENP7 block; recombinant SENP6, Z-RLRGG-aminoluciferin luminescence; inhibition, % at 12.5 µM; actives 58% (n = 6,200); AID 488915, 2010
SENP7 confirm – SENP7 protease inhibitors, retest, confirmation, biochemical, luminescence, single concentration. shares compounds with SENP7 block. recombinant SENP7, Z-RLRGG-aminoluciferin luminescence, 40 min. inhibition, % at 12.5 µM. actives 69% (n = 6,200). AID 488917, 2010
Casp3 select – caspase-3 protease inhibitors, confirmation, selectivity assay for SENP inhibitor project, biochemical, single concentration; shares compounds with SENP7 block; actives 60% (n = 6,200); purified caspase-3, Z-DEVD-aminoluciferin luminescence, 60 min; inhibition, % at 12.5 µM;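 active means mean inhibition above about 50%, limit read from the data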;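 further: plate controls were enzyme with DMSO for no effect and wells without caspase-3 for full effect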
Luc interf – luminescence interference (SENP counter-screen); inhibition, % at 12.5 µM; Pre-incubated SENP8/Z-RLRGG-aminoluciferin, luciferase luminescence interference; actives 39% (n = 6,200); shares compounds with SENP7 block;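 active means mean inhibition above about 50% when retested at one dose, limit read from the data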;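 further: plate controls were DMSO wells with completed reaction for no effect and substrate without enzyme for full effect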
SENP8 conf-2 – human SENP8 protease inhibitors, confirmation, biochemical, Nedd8 protein substrate, single concentration; actives 15% (n = 1,400); shares compounds with SENP8 block-1; inhibition, % at 25 µM; purified SENP8, Nedd8-AMC/pro-Nedd8 cleavage fluorescence, 30 min; in the data active means inhibition mostly above about 39%, no sharp cut-off; inactive means mostly below about 34%
Active calls of the source: *; ? = inconclusive; . = no result shown.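 How the source made its calls, unless noted: active means mean inhibition above about 50% in the one-dose retest (limit read from the data); inactive means the rest.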

SMILES	SENP8 block-1	Platelet DG rel	SENP7 block	HSP90 refold inh	SENP8 block-2	SENP6 block	SENP8 conf-1	SENP6 confirm	SENP7 confirm	Casp3 select	Luc interf	SENP8 conf-2
COc1ccc(-c2cc(=O)c3c(O)cc(O)cc3o2)cc1	25	.	85*	.	68*	84*	24	52*	64*	75*	17	.
COc1cc(/C=C2\OC(=O)c3c(OC)cccc32)ccc1O	-402	13	47	4	24	64*	26	29	82*	58*	68*	.
Nc1n[nH]c(-c2ccccc2)n1	19	-5	-2	0	-4	-18	.	.	.	.	.	.
CCOC(=O)N1CCN(C(=O)c2ccc3c(c2)N=C(C)c2cc(Cl)ccc2S3)CC1	-1	3	-16	0	-1	-21	.	.	.	.	.	.
NC(=O)c1c(-c2ccccc2)oc2ccc(O)cc12	-132	1	-4	-3	-1	-6	.	.	.	.	.	.
CCOc1ccc(CCNC(=O)COC(=O)c2ccc[nH]c2=O)cc1OCC	8	.	-8	.	-6	-19	.	.	.	.	.	.
O=C1Cc2ccccc2C(=O)N1c1ccccc1	53*	2	18	0	17	54*	5	10	8	15	6	4
Oc1cc(NCCN2CCOCC2)cc2cccnc12	64*	.	64*	.	61*	74*	40	76*	40	95*	4	91*
c1ccc(COc2ccc(-c3csnn3)cc2)cc1	25	17	73*	-4	41	66*	6	14	24	21	7	.
CCOC(=O)[C@]12CCCC=C1N(CCc1ccc(OC)c(OC)c1)C(=O)[C@H](CC(=O)N1CCN(C(=O)C3CC3)CC1)C2	20	.	.	.	.	.	.	.	.	.	.	.
COc1cc(C(=O)c2nccc3cc(OC)c(OC)cc23)c([N+](=O)[O-])cc1OC	106*	-11	90*	13	84*	95*	26	56*	24	-1	-5	80*
COc1ccc(NC(=O)CSc2nc3c(c(-c4cccs4)c2C#N)CN(C)CC3)cc1OC	52*	-45	23	7	40	68*	-1	2	5	4	0	1
COc1cccc(NC(=S)/C(=C(\[O-])c2ccc(OC(F)F)cc2)[n+]2ccccc2)c1	61*	1	9	2	0	53*	9	41	1	19	5	70*
CCCC1=NN(c2ccc([N+](=O)[O-])cc2)C(=O)/C1=C/N(C)C	21	9	99*	0	95*	98*	95*	95*	101*	96*	96*	.
Fc1cccc2sc(Nc3nnc(-c4ccco4)o3)nc12	-339	-4	-6	7	17	42	.	.	.	.	.	.
CCCn1ccnc1SCC(=O)Nc1c(C)n(C)n(-c2ccccc2)c1=O	7	.	7	.	-2	-5	.	.	.	.	.	.
Cc1cccc(C(=O)Nc2nnc(SCC(=O)Nc3ccc4c(c3)oc3ccccc34)s2)c1	-19	5	-3	-4	-16	-43	.	.	.	.	.	.
COc1ccc(CNc2ncc(-c3cccc([N+](=O)[O-])c3)n2C)c(OC)c1OC	16	2	-1	2	-2	-15	.	.	.	.	.	.
C=Cc1ccc(CC2(C)C(=O)Nc3ccc(-c4cccnc4)cc32)cc1 (stereo not given)	5	.	.	.	.	.	.	.	.	.	.	.
CC1=C(C(=O)N2CCCCCC2)CC(CC(=O)NCCc2ccccn2)C(=O)N1Cc1ccc(C(C)(C)C)cc1 (stereo not given)	11	.	.	.	.	.	.	.	.	.	.	.
CC(=O)Nc1ccc(NC(=O)COC(=O)C2CCCCC2)cc1	15	.	-3	.	-10	-19	.	.	.	.	.	.
COc1ccc(OC(=O)Nc2ccccc2)cc1	10	22	-8	-4	83*	82*	2	88*	100*	92*	86*	.
Cn1c(NNC(=O)c2ccccc2F)cc(=O)n(C)c1=O	23	5	-2	-1	-7	-2	.	.	.	.	.	.
O=C(N/N=C1\C/C(=N\NC(=O)c2ccncc2)c2ccccc21)c1ccncc1	98*	?	37	-2	64*	85*	-16	42	9	37	8	95*
COc1ccc(C(=O)c2ccc([N+](=O)[O-])cc2)cc1S(=O)(=O)N1CCC(C(=O)O)CC1	20	2	0	1	-4	-7	.	.	.	.	.	.
SMILES	SENP8 block-1	Platelet DG rel	SENP7 block	HSP90 refold inh	SENP8 block-2	SENP6 block	SENP8 conf-1	SENP6 confirm	SENP7 confirm	Casp3 select	Luc interf	SENP8 conf-2
c1cc(-c2noc(-c3ccc4c(c3)OCO4)n2)ccn1	.	.	.	3	.	.	.	.	.	.	.	.
O=C1Cc2ccccc2C(=O)N1c1cccc(Cl)c1	71*	4	18	4	10	52*	9	33	22	14	3	41
Cc1c(Cc2ccc3c(c2)OCO3)sc(NC(=O)c2ccc3ccccc3c2)c1C(N)=O	-435	-7	2	-2	12	11	.	.	.	.	.	.
Nc1ccc(N2CCCCC2)c2nonc12	80*	3	25	1	58*	90*	30	56*	20	-3	-3	70*
Cc1ccc(NCC(=O)N=Nc2c(O)[nH]c3ccc([N+](=O)[O-])cc23)cc1	.	-2	21	1	-4	12	.	.	.	.	.	.
O=C1Cc2ccccc2C(=O)N1Cc1ccccc1	85*	.	79*	3	94*	91*	39	88*	64*	72*	-7	35

Compound activity from PubChem.
